GDH-TPI counter – counter-screen for M. tuberculosis FBA inhibitors: GDH-TPI coupled enzymes. GDH-TPI coupled enzyme counterscreen, NADH absorbance. 1.2% of 360,000 active. inhibition, % at 4.8 µM
FBA Mtb inh – Mtb fructose-bisphosphate aldolase inhibition | 2.3% of 360,000 active | inhibition, % at 1 µM | purified M. tuberculosis FBA, fluorescence read-out | AID 588726 | P9WQA3; in the data active means inhibition above about 27%
Target sequence (P9WQA3 whole entry, looked up): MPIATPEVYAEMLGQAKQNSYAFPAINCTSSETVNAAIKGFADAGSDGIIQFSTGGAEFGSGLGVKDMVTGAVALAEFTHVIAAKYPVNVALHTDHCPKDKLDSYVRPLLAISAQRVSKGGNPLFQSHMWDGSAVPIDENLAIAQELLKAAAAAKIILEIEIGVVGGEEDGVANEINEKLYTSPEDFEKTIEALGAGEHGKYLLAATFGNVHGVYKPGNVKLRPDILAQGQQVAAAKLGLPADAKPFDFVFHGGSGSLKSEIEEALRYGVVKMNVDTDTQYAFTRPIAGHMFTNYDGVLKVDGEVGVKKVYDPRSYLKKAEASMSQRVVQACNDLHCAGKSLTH
CCHF vOTU inh – CCHFV vOTU protease inhibition; 0.55% of 370,000 active; inhibition, % at 11.5 µM; Pep-AMC fluorescence
RecA splice inh – inhibitors of M. tuberculosis RecA intein splicing; P9WHJ3; cell-free RecA intein splicing, fluorescence; inhibition, % (test concentration not listed); 0.75% of 290,000 active; AID 2221; in the data active means inhibition above about 30%
Mtb bLac sens – beta-lactam sensitization of Mtb H37Rv | M. tuberculosis H37Rv growth with meropenem, percent inhibition | inhibition, % at 25 µM | 0.27% of 330,000 active | AID 434955; call rule not given here;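 further: growth measured after seven days incubation then overnight dye step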
A number is an active result. In the library only some 4.2% were active in any assay of this set; here they are far more common. Unless noted, no stated cut-off is given here; in the data, active means inhibition above about 30%; inactive means the rest.

For CC[C@@]1(O)C(=O)OCc2c1cc1n(c2=O)Cc2cc3ccccc3nc2-1 the results were RecA splice inh inactive and Mtb bLac sens inactive.
For O=C(N/N=C/c1cccnc1)c1cc2c(ccc3ccccc32)o1 the results were GDH-TPI counter 32.0, FBA Mtb inh inactive, CCHF vOTU inh inactive, RecA splice inh inactive and Mtb bLac sens inactive.
CC(C)(C)c1ccc(CS(=O)(=O)CC(O)CN2CCCC2=O)cc1 (stereo not given) was read as GDH-TPI counter inactive, FBA Mtb inh inactive, CCHF vOTU inh inactive, RecA splice inh inactive and Mtb bLac sens inactive.
O=C(/C=C/c1ccco1)Nc1ccc2c(c1)OCO2 was read as GDH-TPI counter 33, FBA Mtb inh inactive, CCHF vOTU inh inactive, RecA splice inh inactive and Mtb bLac sens inactive.
Screening Cc1cccnc1NC(=O)c1ccc(Br)o1 returned GDH-TPI counter inactive, FBA Mtb inh inactive, CCHF vOTU inh inactive, RecA splice inh inactive and Mtb bLac sens inactive.
`C=CC[C@@H](CC(=O)N[C@H](CO)Cc1ccccc1)C(=O)N[C@@H](COC(=O)[C@H](CC=C)CC(=O)OC(C)(C)C)Cc1ccccc1` gave GDH-TPI counter inactive, FBA Mtb inh inactive, CCHF vOTU inh inactive and Mtb bLac sens inactive.
For CCC1OC23CCCCC2C(C#N)(C(=N)O3)C1(C#N)C#N (stereo not given) the results were GDH-TPI counter inactive, FBA Mtb inh 58.3, CCHF vOTU inh inactive, RecA splice inh inactive and Mtb bLac sens inactive.
O=C(OCCN1CCN(C2CN(Cc3cn(Cc4cccc(F)c4)nn3)S(=O)(=O)C2)CC1)c1cc2ccccc2o1 (stereo not given) was read as CCHF vOTU inh inactive.
`CC1(C)CC(=O)/C(=N/Nc2ccc(Cl)cc2)CO1` gave GDH-TPI counter 31.2, FBA Mtb inh inactive, CCHF vOTU inh inactive, RecA splice inh inactive and Mtb bLac sens inactive.
For Nc1ccn([C@@H]2O[C@H](C(=O)N[C@H](Cc3ccccc3)C(=O)N3CCN(C(=O)N4CCCCC4)CC3)[C@@H](O)[C@H]2O)c(=O)n1 the results were CCHF vOTU inh inactive.
Screening Cc1occc1-c1nnc(SCC(=O)Nc2ccc3ncccc3c2)n1-c1ccccc1 returned CCHF vOTU inh inactive.
`O=C(CSc1ncnc2scc(-c3ccc(Cl)cc3)c12)Nc1ccccc1-c1ccccc1` gave CCHF vOTU inh inactive.
COc1ccccc1-c1coc2c(CN3CCN(C)CC3)c(O)ccc2c1=O was read as GDH-TPI counter inactive, FBA Mtb inh 131.9, CCHF vOTU inh inactive, RecA splice inh inactive and Mtb bLac sens inactive.
Screening COc1ccccc1-c1nc(C#N)c(NCCCn2ccnc2)o1 returned GDH-TPI counter inactive, FBA Mtb inh active, CCHF vOTU inh inactive, RecA splice inh inactive and Mtb bLac sens inactive.
`O=C(CCCN1C(=O)/C(=C\c2cccs2)SC1=S)Nc1ccc(O)cc1` gave GDH-TPI counter inactive, FBA Mtb inh inactive, CCHF vOTU inh inactive, RecA splice inh 67 and Mtb bLac sens inactive.
CCCCn1c(=NC(=O)c2ccco2)c(C(=O)OCC)cc2c(=O)n3cccc(C)c3nc21 was read as GDH-TPI counter inactive, FBA Mtb inh 173, CCHF vOTU inh inactive, RecA splice inh inactive and Mtb bLac sens inactive.
Screening CCCC(NC(=O)COc1cc2c(c3oc(=O)c(C)c(C)c13)CCC(C)(C)O2)C(=O)O (stereo not given) returned GDH-TPI counter inactive, FBA Mtb inh active, CCHF vOTU inh inactive, RecA splice inh inactive and Mtb bLac sens inactive.
Screening Cc1ccc(-c2nnc(Nc3ccc(CC(N)=O)cc3)c3ccccc23)cc1S(=O)(=O)NCC1CCCO1 (stereo not given) returned GDH-TPI counter 32, FBA Mtb inh inactive, CCHF vOTU inh inactive, RecA splice inh inactive and Mtb bLac sens inactive.
Screening Cn1ncnc1SCc1cn2cccnc2n1 returned GDH-TPI counter inactive, FBA Mtb inh 130, CCHF vOTU inh inactive, RecA splice inh inactive and Mtb bLac sens inactive.
Screening O=C(Cc1cc(=O)oc2cc(O)ccc12)NCC1CCC(C(=O)O)CC1 (stereo not given) returned GDH-TPI counter inactive, FBA Mtb inh active, CCHF vOTU inh inactive, RecA splice inh inactive and Mtb bLac sens inactive.
COc1ccc2nc(Sc3c([N+](=O)[O-])nc(C)n3Cc3ccccc3)[nH]c2c1 was read as CCHF vOTU inh inactive, RecA splice inh inactive and Mtb bLac sens inactive.
Screening O=[N+]([O-])c1ccc(C=NNC(=S)NN=Cc2ccc([N+](=O)[O-])cc2)cc1 returned GDH-TPI counter 31.0, FBA Mtb inh inactive and CCHF vOTU inh inactive.
For Cc1cccc(N2C(=O)NC(=O)/C(=C\c3ccc(N4CCOCC4)cc3)C2=O)c1 the results were GDH-TPI counter 30.7, FBA Mtb inh inactive, CCHF vOTU inh inactive, RecA splice inh inactive and Mtb bLac sens inactive.
For CC1=NNC(=O)C1CC(=O)N/N=C/C(C)=C/c1ccccc1 (stereo not given) the results were GDH-TPI counter inactive, FBA Mtb inh inactive, CCHF vOTU inh inactive, RecA splice inh inactive and Mtb bLac sens inactive.
Screening CN(C(=O)c1ccccc1OCC(=O)Nc1ccc(Br)cc1)c1ccccc1 returned CCHF vOTU inh inactive.
`O=C(Oc1ccc2c(=O)c(Oc3ccc4ccccc4c3)coc2c1)c1cncc(Br)c1` gave GDH-TPI counter inactive, FBA Mtb inh 29.9, CCHF vOTU inh inactive, RecA splice inh inactive and Mtb bLac sens inactive.
Screening COc1cc(C(C#N)N2CCOCC2)ccc1O (stereo not given) returned GDH-TPI counter 36.8, FBA Mtb inh inactive, CCHF vOTU inh inactive and Mtb bLac sens inactive.
COC(=O)[C@]12C[C@H](CC(=O)N3CCSCC3)C(=O)N(Cc3ccc(Cl)cc3Cl)C1=C[C@H](COCc1ccccc1)O[C@@H]2C was read as CCHF vOTU inh inactive.
`O=C1CSC(=S)N1N=Cc1ccccc1O` gave GDH-TPI counter inactive, FBA Mtb inh inactive and CCHF vOTU inh inactive.
Screening O=C(N/N=C/c1ccc(O)c(O)c1O)/C(=C/c1ccc([N+](=O)[O-])cc1)NC(=O)c1ccccc1 returned GDH-TPI counter 37.4, FBA Mtb inh inactive, CCHF vOTU inh inactive, RecA splice inh inactive and Mtb bLac sens inactive.
For Cc1sc(NC(=O)/C=C/c2ccc3c(c2)OCO3)nc1-c1ccccc1 the results were GDH-TPI counter inactive, FBA Mtb inh inactive, CCHF vOTU inh inactive, RecA splice inh inactive and Mtb bLac sens inactive.
CCC(C)N(C(=O)CSc1nnc(-c2cc(OC)c(OC)c(OC)c2)o1)C(C)CC (stereo not given) was read as CCHF vOTU inh inactive.
Screening Oc1cc(NCc2cccnc2)ccc1-c1nc2ccccc2o1 returned GDH-TPI counter 63.5, FBA Mtb inh inactive, CCHF vOTU inh inactive, RecA splice inh inactive and Mtb bLac sens inactive.
COC(=O)[C@]12C[C@H](CC(=O)NCC3CCCCC3)C(=O)N(CCC3=CCCCC3)C1=C[C@H](C1CCCC1)O[C@@H]2C was read as CCHF vOTU inh inactive.
For CN1C(=O)[C@@](O)(c2cccn2C)c2cc(Cl)ccc21 the results were CCHF vOTU inh inactive.
For O=C(Nc1ccc2c(c1)C(=O)OC2)c1ccc(Cl)cc1Cl the results were GDH-TPI counter inactive, FBA Mtb inh inactive, CCHF vOTU inh inactive, RecA splice inh inactive and Mtb bLac sens inactive.
Cc1ccc(OCC(=O)N2N=C(C(F)(F)F)CC2(O)C(C)(C)C)cc1C (stereo not given) was read as GDH-TPI counter inactive, FBA Mtb inh inactive, CCHF vOTU inh inactive, RecA splice inh inactive and Mtb bLac sens inactive.
`C=CCN(c1ccccc1)S(=O)(=O)c1cccc(C(=O)Oc2ccc3c(C)cc(=O)oc3c2)c1` gave GDH-TPI counter inactive, FBA Mtb inh active, CCHF vOTU inh inactive, RecA splice inh inactive and Mtb bLac sens inactive.
